The assay concerns the target T1, EcR (Drosophila melanogaster, UniProt P34021 251-348).
T1 sequence: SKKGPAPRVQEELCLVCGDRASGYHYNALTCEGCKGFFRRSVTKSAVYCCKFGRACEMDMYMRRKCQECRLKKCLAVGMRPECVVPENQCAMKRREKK
Briefly: FP; 33 mM phosphate pH 7.0, 90 mM NaCl, 0.01% Tween 20, 0.1 mM DTT, 0.5% agarose; room temperature. The settings on record: tags: N-GST (pGEX-6P-1, kept); dsDNA, one strand shown.
GAAGGACCCCTAC: the binding signal is 10 Kd / Kd of best base at the position.

Regarding GACTGACCCCTAC, the binding signal is 2.46 Kd / Kd of best base at the position. On the same count and under the same terms, the same measure for CAATGACCCCTAC: 1.8 Kd / Kd of best base at the position. For the sequence GAATAACCCCTAC, the binding signal is 3.47 Kd / Kd of best base at the position. Still for that read-out and setting: the same measure for GAATGATCCCTAC: 9.3 Kd / Kd of best base at the position; for GGATGACCCCTAC: 1.78 Kd / Kd of best base at the position; for GAGTGACCCCTAC: 1.99 Kd / Kd of best base at the position. Same read-out and setting: the figure for GAATGACCACTAC is 5.04 Kd / Kd of best base at the position; for GATTGACCCCTAC it is 1.87 Kd / Kd of best base at the position; for GAATGACCCCTGC it is 1.47 Kd / Kd of best base at the position. The same measure, in the same setting: the same measure for GAATGACCCCTAA: 1.25 Kd / Kd of best base at the position; for GAATGACTCCTAC: 7.37 Kd / Kd of best base at the position; for GCATGACCCCTAC: 2.1 Kd / Kd of best base at the position. In the case of GAATGACCCTTAC, the binding signal is 1.59 Kd / Kd of best base at the position. For GAATGACACCTAC, the binding signal is 4.55 Kd / Kd of best base at the position. In the case of GAATGACCCCGAC, the binding signal is 1.46 Kd / Kd of best base at the position.

Take GAATGTCCCCTAC: the binding signal was 6.26 Kd / Kd of best base at the position.

Regarding AAATGACCCCTAC, the binding signal was 1.94 Kd / Kd of best base at the position.

Turning to GAATGACCCCTAG, the binding signal was 1.29 Kd / Kd of best base at the position.

For GAATGACCCCTCC, the binding signal was 1.29 Kd / Kd of best base at the position.

With GAATGACGCCTAC, the binding signal was 19.5 Kd / Kd of best base at the position. Still for that read-out and setting: the same measure for GAATGACCCCTAT: 1.25 Kd / Kd of best base at the position; for GTATGACCCCTAC: 1.76 Kd / Kd of best base at the position; for GAATGACCCCAAC: 1.46 Kd / Kd of best base at the position.

On to TAATGACCCCTAC, for which the binding signal was 1.83 Kd / Kd of best base at the position. Take GAATGAACCCTAC: the binding signal was 1.84 Kd / Kd of best base at the position. Still for that read-out and setting: the same measure for GAATGCCCCCTAC: 3.38 Kd / Kd of best base at the position. On the same count and under the same terms, the same measure for GAATGACCCCCAC: 1.69 Kd / Kd of best base at the position; for GAATGAGCCCTAC: 12.7 Kd / Kd of best base at the position. On the same count and under the same terms, the same measure for GAATTACCCCTAC: 11.6 Kd / Kd of best base at the position; for GAATGGCCCCTAC: 5.84 Kd / Kd of best base at the position. For GAATCACCCCTAC, the binding signal was 9.57 Kd / Kd of best base at the position. Take GAATGACCGCTAC: the binding signal is 2.37 Kd / Kd of best base at the position. Still for that read-out and setting: the figure for GAATGACCCATAC is 2.6 Kd / Kd of best base at the position; for GAATGACCCCTTC it is 1.34 Kd / Kd of best base at the position; for GAATGACCTCTAC it is 1.03 Kd / Kd of best base at the position. Regarding GAATGACCCGTAC, the binding signal was 2.06 Kd / Kd of best base at the position. As for GAATGACCCCTAC, the Kd is ~23.7 nM. Take GAACGACCCCTAC: the binding signal is 3.06 Kd / Kd of best base at the position.

The Kd is a measure of binding affinity in units of concentration. A low value points to higher affinity.

For the origin of these results see PMC5913336, “True equilibrium measurement of transcription factor-DNA binding affinities using automated polarization microscopy”.
